Measurements reported in PubChem BioAssay AID588382 (National Center for Advancing Translational Sciences (NCATS), 2011).
Screen size: about 1,300 compounds; about 150 (12%) were called active. Where a call stands in place of a potency, no number is given. Inconclusive results (about 30%) are left out. The call rests on the fitted dose curve; in most records, active means well fitted cell-killing curve with a large enough effect; inconclusive means small, poorly fitted or top-dose-only effect, or effect the other way; inactive means flat fitted curve, though single readings scatter. Only a selection was taken, and actives are over-represented in it overall.

Test: qHTS of small molecules that selectively kill Giardia lamblia: Hit Validation in HepG2 cytotox;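 further: compound exposure lasted overnight at 37 deg C; nearly all actives have a fitted effect of over 55% in size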
Details: cell viability; Potency: HepG2 cytotoxicity; series mostly up to 38.3 µM
Text: Giardia lamblia is a human pathogen afflicting impoverished nations, and the most common cause of outbreaks of diarrhea in the United States. Giardia has been classified by the CDC as a category B bioterrorism organism. The favored anti giardiasis drugs in the US are metronidazole or tinidazole, compounds that have undesirable side effects. Moreover, increasing resistance to drug regimes and recurrence are a concern. It is thus clear that alternative drug treatments are needed.
In a collaboration between the University of Maryland, College Park and the NIH Chemical Genomics Center, a bioluminescence Giardia viability assay based on the trophozoites' ATP content was developed. This assay is suitable for high throughput screening, and miniaturized the assay for compound screening in 1536-well plates. The goal of the project is to screen the Molecular Libraries Small Molecule Repository (MLSMR) for compounds that selectively kill Giardia trophozoites. This counterscreen looks at the toxicity of the compounds against the human HepG2 cell line.
NIH Chemical Genomics Center [NCGC]
NIH Molecular Libraries Probe Centers Network [MLPCN]
Assay Submitter (PI): Osnat Herzberg, University of Maryland, College Park, MD.
4 uL of HepG2 cells ae dispensed into white 1536-well plates. They are incubated overnight at 37 deg C and then 23 nL of compounds are transferred to the wells with a pintool. Plates are incubated overnight at 37 deg C. 2 uL of ATPLite is added and the plates are incubated for 15 min at room temperature before they are read on the ViewLux for luminiescence.
Potency means the concentration at half of the fitted maximal effect.

SMILES | Potency
O=[N+]([O-])c1ccc(-c2ccccc2)c([As](=O)(O)O)c1 | inactive
O=[N+]([O-])c1ccc(O)c([N+](=O)[O-])c1 | inactive
CC1CC(C)CC(C)C(O)C(C#N)=CC=CCC(C2CCCC2C(=O)O)OC(=O)CC(O)C(C)C1 (stereo not given) | 2.33 µM (active)
CN(c1ccccc1)c1ccc([N+](=O)[O-])c2nonc12 | inactive
CCn1nc(/C=C/c2ccccc2)nc2c(=O)n(C)c(=O)nc1-2 | 6.56 µM (active)
C[N+]12CCC(CC1)C(=C(c1ccccc1)c1ccccc1)C2 | inactive
CC1CN(c2ccc([N+](=O)[O-])c3cccnc23)CC(C)N1 (stereo not given) | inactive
COC(=O)c1nc(-c2ccc3c(n2)C(=O)C(N)=C(OC)C3=O)c(N)c(-c2ccc(OC)c(OC)c2O)c1C | 1.04 µM (active)
CCOc1ccc(-n2c(-c3cccs3)nc3ccccc3c2=O)cc1 | inactive
CN(C)C(=O)Oc1ccc(Br)c2ccccc12 | inactive
C[C@@H]1C[C@@H]([C@H](O)CC2CC(=O)NC(=O)C2)C(=O)[C@@H](C)C1 | inactive
[Hg+][c]1ccccc1 | 1.85 µM (active)
Cc1nc2c(=O)n(C)c(=O)nc-2n(C)n1 | 0.656 µM (active)
CCOC(=O)C1CCCN(c2ccc([N+](=O)[O-])c3nonc23)C1 (stereo not given) | inactive
c1ccc2c(c1)[IH]c1ccccc1-2 | 0.0927 µM (active)
CC(C)(O)C1C2OC(=O)C1C1(O)CC3OC34C(=O)OC2C14C (stereo not given) | inactive
CNC(=O)Oc1cccc(-c2cn3cc(Cl)ccc3n2)c1 | 1.85 µM (active)
C[C@H]1C[C@@H](C)C(=O)[C@@H]([C@H](O)CC2CC(=O)NC(=O)C2)C1 | inactive

SMILES | Potency
C=CC1CN2CCC1CC2[C@@H](OC(=O)c1ccc(OC)cc1)c1ccnc2ccccc12 (stereo not given in full) | inactive
O=[N+]([O-])c1cc([As](=O)(O)O)ccc1O | inactive
O=c1c2ccccc2nc(/C=C/c2ccc(O)cc2)n1-c1cccc(O)c1 | inactive
Cc1ccc(C(c2nnnn2Cc2ccccc2)N2CC=C(c3ccc(F)cc3)CC2)cc1 (stereo not given) | inactive
Cc1cc([N+](=O)[O-])c2ccccc2[n+]1[O-] | 1.17 µM (active)
CN1CCN(c2ccc([N+](=O)[O-])c3cccnc23)CC1 | inactive
CCCCn1c(=O)c(C(=O)NCc2ccccc2OC)c(O)c2ccccc21 | inactive
COC(COC(N)=O)C1=C(N2CC2)C(=O)C(C)=C(N2CC2)C1=O (stereo not given) | 0.185 µM (active)
Fc1ccc(C2NCCc3[nH]cnc32)cc1 (stereo not given) | inactive
CC1=C(N2CC2)C(=O)C(CO)=C(N2CC2)C1=O | 0.0656 µM (active)
COC1/C=C/C=C(\C)Cc2cc(O)c(Cl)c(c2)N(C)C(=O)CC(OC(=O)C(C)C)C2(C)OC2C(C)C2CC1(O)NC(=O)O2 (stereo not given) | inactive
c1ccc2c(c1)[I+]c1ccccc1-2 | 0.0826 µM (active)
O=c1c2ccccc2nc(/C=C/c2ccc([N+](=O)[O-])o2)n1-c1ccc(O)cc1 | 3.69 µM (active)
Cc1nc2ccccc2c(=O)n1-c1cc([N+](=O)[O-])cc([N+](=O)[O-])c1 | inactive
NC(=O)c1cc(N2CC2)c([N+](=O)[O-])cc1[N+](=O)[O-] | inactive
CC(C)c1ccc(N=Nc2c(O)[nH]c(=O)[nH]c2=O)cc1 | inactive
NN=C(N)N | inactive
